The experiment deals with Neurotensin receptor type 1 (Homo sapiens) (UniProt P30989). Nature of the experiment: beta-arrestin-GFP spots via human NTR1 – imaging, U2OS cells, single concentration, confirmation (AID 504550).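 Also: 0% = DMSO without peptide and 100% = 100 nM NTR1 peptide.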 The conditions noted are these: NTR1-U2OS beta-arrestin-GFP translocation imaging; at 20 µM; active compounds read high.

The list shows a part of the results. Active and inactive are the calls of the source.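 The calls were made as follows: active = mean activation at 20 µM of at least 40%; inactive = the rest.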

Sequence of Neurotensin receptor type 1 (Homo sapiens) (P30989 whole entry, looked up): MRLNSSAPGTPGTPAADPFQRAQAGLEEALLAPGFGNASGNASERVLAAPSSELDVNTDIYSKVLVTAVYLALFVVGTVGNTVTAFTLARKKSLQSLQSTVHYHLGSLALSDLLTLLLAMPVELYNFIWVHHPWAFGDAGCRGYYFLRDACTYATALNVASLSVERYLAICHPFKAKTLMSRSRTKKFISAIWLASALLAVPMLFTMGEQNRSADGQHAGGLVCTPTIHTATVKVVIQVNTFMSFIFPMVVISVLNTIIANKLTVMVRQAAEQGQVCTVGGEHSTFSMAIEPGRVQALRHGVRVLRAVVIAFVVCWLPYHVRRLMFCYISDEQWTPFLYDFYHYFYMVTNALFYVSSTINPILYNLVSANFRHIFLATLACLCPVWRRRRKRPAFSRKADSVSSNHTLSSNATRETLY

Take `O=C1NC(=O)N(CCc2ccc(F)cc2)C(=O)/C1=C/C=C/c1ccccc1`: the activation was 43.1% (active).

With `Cc1cccc(N2C(=O)NC(=O)/C(=C\c3cnn(-c4ccccc4)c3)C2=O)c1`, the activation is 47.1% (active).

The record behind these values is PubChem BioAssay AID504550 (Sanford-Burnham Center for Chemical Genomics, 2011).
